Data: PubChem BioAssay AID1159580 (chemical genetic matrix, 2015)
About 2,000 (36%) of roughly 5,500 compounds were called active. Not shown: some 18% with an inconclusive outcome. No stated cut-off is given here; in the data, active means normalized growth mostly below about 0.91 (no sharp cut-off); inconclusive means no clear call, values can overlap the other calls; inactive means mostly above about 0.92. This is one part of the list.

Assay: chemical genetic growth profiling, strain panel (AID 1159580);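 further: tested at 20 µM; growth read once vehicle control cultures reached saturation at 30 °C; 1 = growth at the plate median or of vehicle wells; lower values mean less growth of the strain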
Conditions: S. cerevisiae deletion strains, growth OD

Measured: normalized growth

CCC(C)COC(=O)/C=C/c1ccc(N=Cc2ccc(OC)cc2)cc1 (stereo unspecified)
inactive: locus YAR019C, strain CDC15, active compounds read low 0.961 | locus YBL105C, strain PKC1, active compounds read low 0.968 | locus YBR135W, strain CKS1, active compounds read low 0.969 | locus YBR136W, strain MEC1, active compounds read low 0.969 | locus YBR160W, strain CDC28, active compounds read low 0.978 | locus YDL017W, strain CDC7, active compounds read low 0.98 | locus YDL028C, strain MPS1, active compounds read low 0.984 | locus YDL101C, strain DUN1, active compounds read low 0.948 | locus YDL108W, strain KIN28, active compounds read low 0.965 | locus YDL132W, strain cdc53, active compounds read low 0.958 | locus YDL214C, strain PRR2, active compounds read low 0.845 | locus YDR052C, strain DBF4, active compounds read low 0.969 | locus YDR054C, strain cdc34, active compounds read low 0.964 | locus YDR226W, strain ADK1, active compounds read low 0.955 | locus YDR477W, strain SNF1, active compounds read low 0.842 | locus YER123W, strain YCK3, active compounds read low 0.743 | locus YER133W, strain GLC7, active compounds read low 0.804 | locus YFL009W, strain cdc4, active compounds read low 0.972 | locus YFL029C, strain CAK1, active compounds read low 0.962 | locus YFR003C, strain YPI1, active compounds read low 0.968 | locus YFR019W, strain FAB1, active compounds read low 0.843 | locus YFR028C, strain CDC14, active compounds read low 0.952 | locus YGR040W, strain KSS1, active compounds read low 0.811 | locus YGR052W, strain FMP48, active compounds read low 0.779 | locus YGR092W, strain DBF2, active compounds read low 0.646 | locus YHR079C, strain IRE1, active compounds read low 0.814 | locus YHR082C, strain KSP1, active compounds read low 0.852 | locus YHR205W, strain SCH9, active compounds read low 0.662 | locus YIL147C, strain SLN1, active compounds read low 0.965 | locus YJL128C, strain PBS2, active compounds read low 0.921 | locus YJL157C, strain FAR1, active compounds read low 0.864 | locus YJR016C, strain ILV3, active compounds read low 0.963 | locus YJR066W, strain TOR1, active compounds read low 0.794 | locus YKL048C, strain ELM1, active compounds read low 0.805 | locus YKL067W, strain YNK1, active compounds read low 0.873 | locus YKL101W, strain HSL1, active compounds read low 0.831 | locus YKL193C, strain SDS22, active compounds read low 0.962 | locus YKL203C, strain TOR2, active compounds read low 0.826 | locus YLR133W, strain CKI1, active compounds read low 0.825 | locus YLR403W, strain SFP1, active compounds read low 0.742 | locus YML070W, strain DAK1, active compounds read low 0.814 | locus YMR001C, strain CDC5, active compounds read low 0.964 | locus YMR205C, strain PFK2 (second series), active compounds read low 0.861 | locus YMR277W, strain FCP1, active compounds read low 0.966 | locus YNL006W, strain LST8, active compounds read low 0.972 | locus YNL020C, strain ARK1, active compounds read low 0.836 | locus YNL161W, strain CBK1, active compounds read low 0.97 | locus YNL183C, strain NPR1, active compounds read low 0.795 | locus YNL207W, strain RIO2, active compounds read low 0.947 | locus YNL222W, strain SSU72, active compounds read low 0.972 | locus YNL307C, strain MCK1 (second series), active compounds read low 0.783 | locus YOL078W, strain AVO1, active compounds read low 0.958 | locus YOL136C, strain PFK27, active compounds read low 0.755 | locus YOR061W, strain CKA2, active compounds read low 0.803 | locus YOR119C, strain RIO1, active compounds read low 0.816 | locus YOR231W, strain MKK1, active compounds read low 0.785 | locus YOR329C, strain SCD5, active compounds read low 0.975 | locus YPL031C, strain PHO85, active compounds read low 0.819 | locus YPL153C, strain RAD53, active compounds read low 0.83 | locus YPL204W, strain HRR25, active compounds read low 0.719 | locus YPL209C, strain IPL1, active compounds read low 0.959 | locus YPR025C, strain CCL1, active compounds read low 0.968 | locus YPR106W, strain ISR1, active compounds read low 0.951 | locus YPR111W, strain DBF20, active compounds read low 0.944 | strain NNK1, active compounds read low 0.941 | strain TSCII, active compounds read low 0.95
active: locus YHR030C, strain SLT2, active compounds read low 0.531 | locus YJL095W, strain BCK1, active compounds read low 0.474 | locus YJR066W, strain TOR1 (second series), active compounds read low 0.241 | locus YLR113W, strain HOG1, active compounds read low 0.696 | locus YPL256C, strain CLN2, active compounds read low 0.798
